We go through 20 compounds from PubChem BioAssay.

A short description of experiment [1]: antimalarial activity against Dd2 strain (AID 2302;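 active = growth inhibition above 50% at the single 2 µM test dose, taken to imply half-maximal potency below 2 µM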;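 note: 0% = DMSO untreated growth and 100% = chloroquine plus artemisinin killed control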). As to conditions: P. falciparum Dd2 in RBCs, LDH growth readout, 72 h; at 2 µM; stronger effect = higher value.
The nature of experiment [2]: HepG2 cytotoxicity, primary screen, cytotoxicity control for P. falciparum antimalarial project, cell-based, ATP luminescence (AID 2303;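 active = inhibition above 50%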;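 note: 0% = DMSO wells and 100% = digitonin-killed cells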). Particulars: HepG2 viability, 24-48 h, at 10 µM, stronger effect = higher value.
In experiment [3] the target is L-lactate dehydrogenase (Plasmodium falciparum (isolate CDC / Honduras)) (UniProt Q27743). Nature of the experiment: PfLDH activity inhibition – cell lysate, 3D7 strain, counter-screen for P. falciparum growth inhibition project (AID 2304).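 Note: 0% = vehicle and 100% = reference inhibitor.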 As to conditions: P. falciparum 3D7 crude extract, LDH APAD/NBT absorbance; at 2 µM; stronger effect = higher value. Background: Counterscreens check selectivity or assay interference.
Sequence of L-lactate dehydrogenase (Plasmodium falciparum (isolate CDC / Honduras)) (Q27743 whole entry, looked up): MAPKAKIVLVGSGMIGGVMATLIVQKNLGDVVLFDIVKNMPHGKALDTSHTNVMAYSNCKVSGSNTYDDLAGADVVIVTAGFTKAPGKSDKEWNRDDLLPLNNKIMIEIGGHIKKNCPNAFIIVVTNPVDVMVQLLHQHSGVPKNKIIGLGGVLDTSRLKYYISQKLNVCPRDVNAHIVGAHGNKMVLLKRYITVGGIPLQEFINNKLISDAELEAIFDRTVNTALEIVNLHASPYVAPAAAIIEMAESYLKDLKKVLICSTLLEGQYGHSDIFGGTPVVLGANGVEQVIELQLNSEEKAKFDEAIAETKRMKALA

Experiment [4] is described as follows: inhibition of 3D7 malaria parasite growth – strain 3D7 (AID 2306).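 Note: 0% = DMSO wells and 100% = chloroquine plus artemisinin control wells.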 Particulars: P. falciparum 3D7 erythrocytic growth, LDH absorbance, 72 h; at 2 µM; stronger effect = higher value.
Experiment [5] has as its target Calcium-dependent protein kinase 1 (Plasmodium falciparum (isolate 3D7)) (UniProt P62344). Nature of the experiment: PfCDPK1 kinase inhibitors, biochemical, TCAMS library (AID 1159585; cut-off not given, nearly all actives have IC50 up to about 0.98 µM;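 note: inhibitors leave more ATP so luminescence rises with inhibition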). Particulars: recombinant PfCDPK1, Kinase-Glo ATP depletion luminescence. For orientation: In Kinase-Glo more light means more ATP remaining.
Experiment [6] concerns the target Plasmodium falciparum protein kinase 6 (PK6, PF3D7_1337100) (UniProt Q8IDW1). Description: PfPK6 kinase inhibitors, biochemical, TCAMS library (AID 1159586). Particulars: recombinant PfPK6, Kinase-Glo ATP depletion luminescence.
Experiment [7] addresses Protein kinase 7 (PK7), Plasmodium falciparum 3D7 (PF3D7_0213400) (UniProt Q7YTF7). Description: inhibition of Plasmodium PK7 catalytic activity – biochemical, TCAMS antimalarial set, Kinase-Glo luminescence (AID 1159587). As to conditions: recombinant PfPK7, Kinase-Glo ATP depletion luminescence.
Experiment [8] addresses Calcium-dependent protein kinase 4 (Plasmodium falciparum (isolate 3D7)) (UniProt Q8IBS5). Description: PfCDPK4 kinase inhibitors, biochemical, TCAMS library (AID 1159588; cut-off not given, nearly all actives have IC50 up to about 0.91 µM). As to conditions: recombinant PfCDPK4, Kinase-Glo ATP depletion luminescence.

Values without a mark were called inactive. For some of these results: Measured potencies and affinities stand elsewhere. Active and inactive are the calls of the source. Unless noted, the rule behind the calls is not given here.

Sequence of Calcium-dependent protein kinase 4 (Plasmodium falciparum (isolate 3D7)) (Q8IBS5 whole entry, looked up): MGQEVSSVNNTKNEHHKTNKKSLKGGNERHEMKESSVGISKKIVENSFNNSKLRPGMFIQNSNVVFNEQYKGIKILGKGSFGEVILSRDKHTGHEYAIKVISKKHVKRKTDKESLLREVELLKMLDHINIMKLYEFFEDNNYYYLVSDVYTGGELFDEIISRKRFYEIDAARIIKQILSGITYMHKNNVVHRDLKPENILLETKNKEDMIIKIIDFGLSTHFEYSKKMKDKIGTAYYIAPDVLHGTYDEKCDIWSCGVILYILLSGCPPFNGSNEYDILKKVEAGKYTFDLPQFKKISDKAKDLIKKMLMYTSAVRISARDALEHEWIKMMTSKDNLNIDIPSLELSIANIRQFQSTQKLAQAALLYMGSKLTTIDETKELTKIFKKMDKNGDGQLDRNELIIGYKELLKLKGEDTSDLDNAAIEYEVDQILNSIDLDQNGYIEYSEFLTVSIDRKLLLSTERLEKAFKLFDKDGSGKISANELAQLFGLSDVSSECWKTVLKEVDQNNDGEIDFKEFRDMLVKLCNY
Sequence of Plasmodium falciparum protein kinase 6 (PK6, PF3D7_1337100) (Q8IDW1 1-305): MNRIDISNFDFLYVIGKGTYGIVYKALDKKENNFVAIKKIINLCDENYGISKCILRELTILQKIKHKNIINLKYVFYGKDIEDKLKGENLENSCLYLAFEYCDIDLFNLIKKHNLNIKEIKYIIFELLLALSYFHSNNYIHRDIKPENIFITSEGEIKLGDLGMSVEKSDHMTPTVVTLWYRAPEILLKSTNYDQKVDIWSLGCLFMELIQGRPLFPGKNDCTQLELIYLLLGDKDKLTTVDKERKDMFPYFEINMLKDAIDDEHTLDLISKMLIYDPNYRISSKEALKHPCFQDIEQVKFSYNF
Sequence of Protein kinase 7 (PK7), Plasmodium falciparum 3D7 (PF3D7_0213400) (Q7YTF7 1-343): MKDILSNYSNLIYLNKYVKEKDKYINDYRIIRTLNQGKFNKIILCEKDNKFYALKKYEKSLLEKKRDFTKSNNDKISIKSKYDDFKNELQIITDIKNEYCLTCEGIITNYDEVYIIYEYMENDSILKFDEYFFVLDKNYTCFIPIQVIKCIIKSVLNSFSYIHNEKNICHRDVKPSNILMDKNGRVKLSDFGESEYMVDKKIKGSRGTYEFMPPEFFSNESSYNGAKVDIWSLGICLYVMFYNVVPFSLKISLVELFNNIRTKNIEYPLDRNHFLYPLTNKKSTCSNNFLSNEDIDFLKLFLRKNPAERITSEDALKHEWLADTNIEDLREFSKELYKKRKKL
Sequence of Calcium-dependent protein kinase 1 (Plasmodium falciparum (isolate 3D7)) (P62344 whole entry, looked up): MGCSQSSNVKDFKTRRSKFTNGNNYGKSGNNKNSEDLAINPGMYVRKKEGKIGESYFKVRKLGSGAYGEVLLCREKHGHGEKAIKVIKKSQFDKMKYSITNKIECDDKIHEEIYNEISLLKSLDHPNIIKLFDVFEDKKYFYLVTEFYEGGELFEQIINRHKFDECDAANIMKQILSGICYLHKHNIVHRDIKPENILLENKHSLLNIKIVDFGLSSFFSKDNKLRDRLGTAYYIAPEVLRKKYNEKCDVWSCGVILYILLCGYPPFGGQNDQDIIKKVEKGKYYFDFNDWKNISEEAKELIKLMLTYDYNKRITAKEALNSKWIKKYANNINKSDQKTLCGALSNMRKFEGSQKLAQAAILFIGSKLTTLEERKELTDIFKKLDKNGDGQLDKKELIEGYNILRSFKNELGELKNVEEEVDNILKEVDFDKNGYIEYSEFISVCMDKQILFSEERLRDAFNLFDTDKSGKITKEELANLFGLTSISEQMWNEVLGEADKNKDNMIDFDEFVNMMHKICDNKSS

In the case of `CCN1C(=O)N(CCC(C)C)C2(CCN(Cc3ccc(OC)cc3O)CC2)C1=O`, the results for the growth inhibition in experiment [1] and in experiment [4] were 77% (active) and 89% (active), respectively. Besides, the inhibition – broadly, the relative decrease from the control value, in per cent – is 13% in experiment [2] and 4% in experiment [3]. Also, the result in experiment [5], in experiment [6], in experiment [7] and in experiment [8] was inactive.

In the case of `COc1ccc2nccc([C@@H](O)CN3CCC(NC(=O)/C=C/c4ccc5cc(C)[nH]c5c4)CC3)c2c1`, the values for the growth inhibition in experiment [1] and in experiment [4] were 93% (active) and 97% (active), respectively. The inhibition is 7% in experiment [2] and -6% in experiment [3]. Moreover, the result in experiment [5], in experiment [6], in experiment [7] and in experiment [8] was inactive.

Consider `CCc1ccc(-n2cc(C(=O)c3cc(Br)ccc3O)cc(C#N)c2=O)cc1`, for which the growth inhibition in experiment [1] was 30%; in experiment [4] it was 97% (active). Further, the inhibition is 9% in experiment [2] and -2% in experiment [3]. Further, the result in experiment [5], in experiment [6], in experiment [7] and in experiment [8] was inactive.

On to `CCn1c(SC)nnc1C1CCCN(CC(=O)Nc2nc3ccc(OC)cc3s2)C1` (stereo not given), for which the growth inhibition was 81% (active) in experiment [1] and 97% (active) in experiment [4]. Moreover, the inhibition is -3% in experiment [2] and 0% in experiment [3]. The result in experiment [5], in experiment [6], in experiment [7] and in experiment [8] was inactive.

On to `CC(C)COc1ccc(C(O)C(CN2CCCCC2)c2ccccc2)cc1` (stereo not given), for which the figures for the growth inhibition in experiment [1] and in experiment [4] were 89% (active) and 93% (active), respectively. Moreover, the figures for the inhibition in experiment [2] and in experiment [3] were 11% and -11%, respectively. The outcome in experiment [5], in experiment [6], in experiment [7] and in experiment [8] was inactive.

In the case of `COC(=O)[C@@H](NC(=O)[C@H](CC(C)C)Nc1ccc(C#N)c2ccccc12)c1ccc(O)cc1`, the growth inhibition is 87% (active) in experiment [1] and 98% (active) in experiment [4]. Besides, the results for the inhibition in experiment [2] and in experiment [3] were 4% and 0%, respectively. Besides, the outcome in experiment [5], in experiment [6], in experiment [7] and in experiment [8] was inactive.

Consider `Cc1cccc2[nH]c(C3CCN(CC4CCN(C(=O)/C=C/c5ccc(Cl)c(Cl)c5)CC4)CC3)nc12`, for which the results for the growth inhibition in experiment [1] and in experiment [4] were 79% (active) and 100% (active), respectively. Also, the inhibition in experiment [2] was 46%; in experiment [3], 0%. Further, the outcome in experiment [5], in experiment [6], in experiment [7] and in experiment [8] was inactive.

With `Cc1sc(C)c(C(F)(F)F)c1CNCCCNc1cc(=O)c2ccccc2[nH]1`, the values for the growth inhibition in experiment [1] and in experiment [4] were 43% and 96% (active), respectively. Also, the inhibition was -3% in experiment [2] and -1% in experiment [3]. The outcome in experiment [5], in experiment [6], in experiment [7] and in experiment [8] was inactive.

With `Cc1ccc(-c2nc(Nc3ccncc3)c3ccccc3n2)s1`, the figures for the growth inhibition in experiment [1] and in experiment [4] were 34% and 95% (active), respectively. Besides, the inhibition in experiment [2] was 6%; in experiment [3], 1%. The result in experiment [5], in experiment [6], in experiment [7] and in experiment [8] was inactive.

Consider `Cc1ccc(NC(=O)c2ccc(CN3CCCN(CCC(C)C)CC3)cc2)cc1F`, for which the growth inhibition is 31% in experiment [1] and 91% (active) in experiment [4]. The inhibition in experiment [2] was 40%; in experiment [3], 1%. The result in experiment [5], in experiment [6], in experiment [7] and in experiment [8] was inactive.

Consider `CCCCC1=CC2C(=O)C(C(=O)OC)=CN=C2C=C1OCc1ccccc1` (stereo not given), for which the growth inhibition was 98% (active) in experiment [1] and 99% (active) in experiment [4]. In addition, the inhibition in experiment [2] is 7%; in experiment [3], 2%. In addition, the result in experiment [5], in experiment [6], in experiment [7] and in experiment [8] was inactive.

As for `COc1cc(OC)cc(-c2nnc(Sc3ccc(C#N)c([N+](=O)[O-])c3)n2C)c1`, the growth inhibition in experiment [1] was 77% (active); in experiment [4], 95% (active). For the same compound, the inhibition in experiment [2] is 1%; in experiment [3] it was 3%. The outcome in experiment [5], in experiment [6], in experiment [7] and in experiment [8] was inactive.

Take `CC(C)(C)c1ccc(OC(=O)c2ccc(NC(=O)N[C@@H](Cc3ccc(O)cc3)C(=O)NC3CCN(Cc4ccc(O)cc4)C3)cc2)cc1` (stereo not given in full): the growth inhibition is 67% (active) in experiment [1] and 92% (active) in experiment [4]. Moreover, the inhibition was 0% in experiment [2] and -3% in experiment [3]. Also, the result in experiment [5], in experiment [6], in experiment [7] and in experiment [8] was inactive.

Regarding `CC(C)N1CCC(N(Cc2ccc(-c3ccc(Cl)cc3)cc2)C(=O)Cn2c(CCc3cccc(F)c3F)cc(=O)c3ccccc32)CC1`, the growth inhibition in experiment [1] is 73% (active); in experiment [4], 96% (active). The figures for the inhibition in experiment [2] and in experiment [3] were 62% (active) and 4%, respectively. Moreover, the outcome in experiment [5], in experiment [6], in experiment [7] and in experiment [8] was inactive.

In the case of `CN(C)Cc1cccc2[nH]c(-c3csc(Cc4cc(Cl)ccc4OCc4ccccc4)n3)nc12`, the growth inhibition in experiment [1] is 77% (active); in experiment [4], 100% (active). Moreover, the inhibition is 14% in experiment [2] and -2% in experiment [3]. The result in experiment [5], in experiment [6], in experiment [7] and in experiment [8] was inactive.

Turning to `Cc1cc(C(F)(F)F)n2nc(C(=O)N(Cc3cncn3Cc3ccccc3F)CC3CC3)cc2n1`, the growth inhibition in experiment [1] and in experiment [4] was 100% (active) each time. Moreover, the values for the inhibition in experiment [2] and in experiment [3] were -5% and 1%, respectively. The outcome in experiment [5], in experiment [6], in experiment [7] and in experiment [8] was inactive.

Regarding `COc1cc(NCCCNCC2c3ccccc3Oc3ccccc32)nc2ccccc12`, the growth inhibition in experiment [1] was 66% (active); in experiment [4], 99% (active). For the same compound, the inhibition is 99% (active) in experiment [2] and -9% in experiment [3]. The outcome in experiment [5], in experiment [6], in experiment [7] and in experiment [8] was inactive.

In the case of `O=C(CC(c1ccccc1)c1ccccc1O)N1CCOCC1` (stereo not given), the growth inhibition is 5% in experiment [1] and 84% (active) in experiment [4]. Moreover, the inhibition in experiment [2] was 30%; in experiment [3], 0%. Further, the result in experiment [5], in experiment [6], in experiment [7] and in experiment [8] was inactive.

Regarding `O=C(NCCN1Cc2ccccc2C1=O)c1ccc(Oc2ccc(C(=O)NCCN3Cc4ccccc4C3=O)cc2)cc1`, the results for the growth inhibition in experiment [1] and in experiment [4] were 95% (active) and 99% (active), respectively. The inhibition was 27% in experiment [2] and -1% in experiment [3]. For the same compound, the result in experiment [5], in experiment [6], in experiment [7] and in experiment [8] was inactive.

`CS(=O)(=O)c1cccc(-c2cnc(N)c3cc(-c4ccc5c(c4)OCO5)ccc23)c1`: the growth inhibition was 23% in experiment [1] and 91% (active) in experiment [4]. Also, the values for the inhibition in experiment [2] and in experiment [3] were 37% and 1%, respectively. The outcome in experiment [5], in experiment [6], in experiment [7] and in experiment [8] was inactive.
